Where a name gives a salt, the structure may show the parent alone.

The test has as its system MOLM14. The test is described as follows: cell viability relative to vehicle control; higher = less cytotoxic. The following applies: 10 µM; SRSF2 genotype: SRSF2 P95H/wt. An outline of the steps:
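CRISPR-edited SRSF2 P95 mutant and isogenic wild-type clones of four leukaemia lines were screened against Selleck bioactive, kinase and epigenetic probe libraries, with identity-inconsistent compounds removed. Compounds were acoustically dispensed into 384-well plates at a single 10 µM dose, with 2000 cells in 50 µL medium per well. After 48 h, supernatant was removed and CellTiter-Glo luminescence was read. Viability was expressed as percent of the on-plate DMSO vehicle control, analysed in Genedata Screener.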
Regarding `NC(=O)[C@@H](CCC(F)(F)F)N(Cc1ccc(-c2ncon2)cc1F)S(=O)(=O)c1ccc(Cl)cc1`, the cell viability was 88.2%.

`COc1c/c(=C2\C=c3ccccc3=N2)[nH]/c1=C\c1[nH]c(C)cc1C` [Obatoclax mesylate (GX15-070)]: the cell viability was 6.74%.

As to `O=C(O)CC(C(=O)O)n1c(O)c(C2=c3cc(Br)ccc3=NC2=O)sc1=S` (stereo not given), the cell viability stood at 81.8%.

On to `COc1cc(NS(=O)(=O)c2ccc(N)cc2)nc(OC)n1` [Sulphadimethoxine], for which the cell viability amounted to 96.7%.

Turning to `NC(=O)[C@@H]1CCCN1C(=O)[C@H](Cc1c[nH]cn1)NC(=O)[C@@H]1CCC(=O)N1` [Protirelin], the cell viability was 101%.

Consider `COC(=O)c1cc(OC)c(O)c(OC)c1` [Methyl syringate], for which the cell viability came to 89.2%.

Consider `N=c1ccn2c(n1)O[C@H]1[C@H](O)[C@@H](CO)O[C@H]12` [Cyclocytidine HCl], for which the cell viability came to 11.3%.

In the case of `O=P(O)(O)C(O)(Cc1cccnc1)P(=O)(O)O` [Risedronate sodium], the cell viability was determined as 91.8%.

Turning to `CN(C)CCOc1ccc(-c2nc(-c3ccncc3)c(-c3ccc4c(c3)CC/C4=N\O)[nH]2)cc1`, the cell viability came out at 30.2%.

In the case of `COC(=O)C1=C(C)NC(C)=C(C(=O)OCCN2CCN(C(c3ccccc3)c3ccccc3)CC2)C1c1cccc([N+](=O)[O-])c1` (stereo not given) [Manidipine (Manyper)], the cell viability amounted to 73.9%.

On to `COC1CCN(C(=O)c2cc(Cc3n[nH]c(=O)c4ccccc34)ccc2F)CC1`, for which the cell viability was 57.9%.

Take `C=C1C[C@@]23CC[C@H]4[C@@](C)(CCC[C@@]4(C)C(=O)O[C@@H]4O[C@H](CO)[C@@H](O)[C@H](O)[C@H]4O)[C@@H]2CC[C@]1(O[C@@H]1O[C@H](CO)[C@@H](O)[C@H](O)[C@H]1O[C@@H]1O[C@H](CO)[C@@H](O)[C@H](O)[C@H]1O)C3` [Stevioside]: the cell viability was 112%.

As for `Cc1cc(=O)oc2ccc(O)cc12` [6-Hydroxy-4-methylcoumarin], the cell viability was 101%.

As to `COC1C(O)C(O)C(O)C(O)C1O` (stereo not given) [Sequoyitol], the cell viability is 105%.

Regarding `CC1(C)O[C@@H]2C[C@H]3[C@@H]4CCC5=CC(=O)C=C[C@]5(C)[C@@]4(F)[C@@H](O)C[C@]3(C)[C@]2(C(=O)CO)O1` [Triamcinolone Acetonide], the cell viability was 100%.

Turning to `COc1ccc(C(C)=O)c(O)c1` [Paeonol (Peonol)], the cell viability is 102%.

Consider `COc1cccc(/C=N/N(C(=O)C(F)(F)F)c2ccc(C)cc2C)c1`, for which the cell viability was found to be 98.5%.

On to `C=C1C(=O)[C@]23[C@H](O)[C@H]1CC[C@H]2[C@@]12CO[C@]3(O)[C@@H](O)[C@@H]1C(C)(C)CC[C@@H]2O` [Oridonin (Isodonol)], for which the cell viability was 9.97%.

Consider `CN(CCOc1ccc(CC2SC(=O)NC2=O)cc1)c1ccccn1` (stereo not given) [Rosiglitazone maleate], for which the cell viability came to 101%.

`CC(C)C[C@@H]1NC(=O)[C@@H](C(C)C)NC(=O)[C@@H]2CCCN2C(=O)[C@@H](CC(=O)O)NC(=O)[C@@H](Cc2c[nH]c3ccccc23)NC1=O`: the cell viability worked out at 99%.

Regarding `Cc1cc(Nc2ncc3c(n2)N(C)C(=O)N(c2cc(NC(=O)c4cccc(C(F)(F)F)c4)ccc2C)C3)n(C)n1` [Pluripotin (SC1)], the cell viability was found to be 7.16%.

Consider `C[C@]12C=CC(=O)C=C1CC[C@H]1[C@@H]3C[C@@H](O)[C@](O)(C(=O)CO)[C@@]3(C)C[C@H](O)[C@@]12F` [Triamcinolone (Aristocort)], for which the cell viability came to 107%.

Regarding `O=C(O)CCC(=O)O` [Succinic acid], the cell viability turned out to be 93.1%.

As to `CCOP(=O)(OCC)C(=Cc1cc(C(C)(C)C)c(O)c(C(C)(C)C)c1)P(=O)(OCC)OCC`, the cell viability amounted to 88.8%.

Take `O=C(/C=C/C=C/c1ccc2c(c1)OCO2)N1CCCCC1` [Piperine (1-Piperoylpiperidine)]: the cell viability is 106%.

Consider `Cc1cc(=O)n(-c2ccccc2)n1C` [Antipyrine], for which the cell viability came out at 88.1%.

With `CC(=O)OC(CC(C)C1=C2CC(O)C3C4(C)CCC(=O)C(C)(C)C4CCC3(C)C2(C)CC1)C1OC1(C)C` (stereo not given) [Alisol B Acetate], the cell viability came to 72.8%.

Turning to `CC(=O)Nc1ccccc1` [Acetanilide (Antifebrin)], the cell viability came out at 96.4%.

In the case of `CCS(=O)(=O)N1CC(CC#N)(n2cc(-c3ncnc4[nH]ccc34)cn2)C1`, the cell viability came out at 106%.

`O=C(O)[C@H]1O[C@@H](Oc2cc3oc(-c4ccc(O)cc4)cc(=O)c3c(O)c2O)[C@H](O)[C@@H](O)[C@@H]1O` [Scutellarin]: the cell viability came to 102%.

For `Cc1cc(S(=O)(=O)O)c2c(C)ccc(C(C)C)cc1-2` [Sodium gualenate], the cell viability stood at 99%.

As to `O=C(Nc1ccc(OC(F)(F)Cl)cc1)c1cnc(N2CC[C@@H](O)C2)c(-c2cc[nH]n2)c1` [Asciminib (ABL001)], the cell viability was found to be 92%.

For the compound `Nc1[nH]c(=O)ncc1Br` [5-Bromocytosine], the cell viability came out at 104%.

In the case of `CC[C@H](C)C(=O)O[C@H]1C[C@@H](C)C=C2C=C[C@H](C)[C@H](CC[C@@H]3C[C@@H](O)CC(=O)O3)[C@H]21` [Lovastatin (Mevacor)], the cell viability was determined as 82.9%.

In the case of `CO/N=C(\C(=O)N[C@@H]1C(=O)N2C(C(=O)[O-])=C(C[N+]3(C)CCCC3)CS[C@H]12)c1csc(N)n1` [Cefepime Dihydrochloride Monohydrate], the cell viability stood at 105%.

Regarding `CC(=O)OC(C)C(C)C(=O)OCC12C3CC(C)(C)[C@H](O[C@@H]1C[C@]1(C)C3=CCC3C4(C)CCC(O[C@@H]5O[C@H](C(=O)O)[C@@H](O[C@H]6O[C@H](CO)[C@@H](O)[C@H](O)[C@H]6O)[C@H](O)[C@H]5O[C@@H]5OC[C@@H](O)[C@H](O)[C@H]5O)[C@](C)(CO)C4CCC31C)C2O` (stereo not given in full) [Sodium Aescinate], the cell viability was 89.4%.

Turning to `C[C@H]1C[C@H]2[C@@H]3C[C@H](F)C4=CC(=O)C=C[C@]4(C)[C@@]3(F)[C@@H](O)C[C@]2(C)[C@@]1(O)C(=O)CO` [Diflorasone], the cell viability worked out at 92.1%.

For the compound `Oc1ccc(CC2NCCc3cc(O)c(O)cc32)cc1` (stereo not given) [Higenamine hydrochloride], the cell viability amounted to 79.8%.

On to `CC(C)(C)[N+]([O-])=Cc1ccc(S(=O)(=O)O)cc1S(=O)(=O)O` [NXY-059 (Disufenton sodium)], for which the cell viability worked out at 104%.

`CN1CCC(=C2c3ccccc3CCc3sccc32)CC1` [Pizotifen malate]: the cell viability was 76.5%.

For the origin of these results see the supplement of paper PMC10981050.
